Screening data: PubChem BioAssay, National Center for Advancing Translational Sciences (NCATS)
Compounds with a hit are over-represented: about 2.4% of the library has one in this group of screens.
Pol kappa inh-1: qHTS for Inhibitors of Polymerase Kappa. Potency, µM (titrated, usually from 107 µM), for the others: top-dose activity, negative = inhibition, actives largely listed as inhibitors. DNA polymerase kappa (Homo sapiens), Q9UBT6. 0.53% of 400,000 active. purified Pol kappa, fluorescent DNA synthesis assay, 10 min; also: % is scaled to controls: 0 for no effect and ±100 for the full control effect
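Kinetic fluorescence readout at 0 and 10 min followed reaction start with substrate at 50 nM final. Beforehand, enzyme (10 nM Pol kappa) stood 15 min with compound at room temperature; buffer-only wells were negative controls.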
Pol eta inh-1: qHTS for Inhibitors of Polymerase Eta. AID 588591, 2011. Potency, µM (series often up to 114 µM), inactives show at the highest dose activity change, negative = inhibition, most hits filed as inhibitors. DNA polymerase eta (Homo sapiens), Q9Y253. recombinant Pol eta, fluorescent DNA replication assay. 1.2% of 390,000 active; also: % is scaled to controls: 0 for no effect and ±100 for the full control effect
Target sequence (Q9Y253 whole entry, looked up): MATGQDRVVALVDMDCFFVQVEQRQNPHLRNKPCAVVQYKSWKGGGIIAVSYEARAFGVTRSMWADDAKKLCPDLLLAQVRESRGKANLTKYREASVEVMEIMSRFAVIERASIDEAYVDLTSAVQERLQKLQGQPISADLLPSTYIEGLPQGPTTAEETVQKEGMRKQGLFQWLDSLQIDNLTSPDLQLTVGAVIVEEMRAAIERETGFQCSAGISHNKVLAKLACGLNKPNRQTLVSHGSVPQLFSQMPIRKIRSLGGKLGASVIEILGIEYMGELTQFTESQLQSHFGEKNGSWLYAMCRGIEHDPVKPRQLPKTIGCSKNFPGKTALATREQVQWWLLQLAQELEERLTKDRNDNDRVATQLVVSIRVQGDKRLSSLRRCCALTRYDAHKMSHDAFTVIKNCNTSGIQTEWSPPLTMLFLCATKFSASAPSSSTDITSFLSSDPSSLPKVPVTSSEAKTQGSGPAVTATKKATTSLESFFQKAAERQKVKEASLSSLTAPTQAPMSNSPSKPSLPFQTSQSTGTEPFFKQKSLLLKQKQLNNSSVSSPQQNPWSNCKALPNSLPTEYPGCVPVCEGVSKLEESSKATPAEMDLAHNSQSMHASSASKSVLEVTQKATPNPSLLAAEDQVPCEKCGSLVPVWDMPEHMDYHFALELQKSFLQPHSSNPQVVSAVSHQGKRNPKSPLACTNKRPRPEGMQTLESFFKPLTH
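Pol eta at 10 nM preincubated with compounds 15 min at room temperature; reaction started with fluorescent substrate (50 nM final) and read kinetically at 0 and 10 min.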
POLI inh: qHTS for Inhibitors of Polymerase Iota; Pol iota fluorescent replication assay, 10 min; 1% of 390,000 active; DNA polymerase iota (Homo sapiens), Q9UNA4; Potency, µM (highest dose often 115 µM), for inactives: at the highest dose activity, negative = inhibition, most hits filed as inhibitors
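Fluorescent replication assay read twice, at 0 min and 10 min after adding 50 nM (final) substrate. Enzyme (10 nM) and compounds were first incubated 15 min at room temperature; enzyme-free buffer wells were negative controls.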
Pol beta inh: qHTS Assay for Inhibitors of DNA Polymerase Beta. P06746. Pol beta primer extension/strand displacement, fluorescence kinetic. Potency, µM (top dose mostly 114 µM), for the others: at the highest dose activity change, negative = inhibition, usual class: inhibitors. 1.3% of 340,000 active; also: % is scaled to controls: 0 for no effect and ±100 for the full control effect
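Pol beta (10 nM) was preincubated with compound for 15 min at room temperature. The reaction was then started with 50 nM substrate and read immediately and after a further 10 min at room temperature.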
WRN helicase inh-1: qHTS for Inhibitors of WRN Helicase; Bifunctional 3'-5' exonuclease/ATP-dependent helicase WRN (Homo sapiens), Q14191; WRN helicase unwinding, fluorescent forked duplex, kinetic; Potency, µM (top dose mostly 114 µM), without a hit: at the top dose activity change, negative = inhibition, most hits filed as inhibitors; 0.46% of 360,000 active; AID 651768, 2012; also: % is scaled to controls: 0 for no effect and ±100 for the full control effect; nearly all actives have a fitted effect of over 55% in size
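WRN at 20 nM final was preincubated with compound for 15 min at room temperature; reaction started with 100 nM forked duplex oligonucleotide carrying fluorophore and quencher plus 2 mM ATP (final). Unwinding followed kinetically by red fluorescence (ex 525/em 598 nm).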
FEN1 inh-1: qHTS Assay for the Inhibitors of Human Flap endonuclease 1 (FEN1). P39748. Recombinant FEN1 flap cleavage, fluorescence, 15 min. Potency, µM (series often up to 114 µM), without a hit: top-dose activity change, negative = inhibition, usual class: inhibitors. 0.35% of 390,000 active; also: % is scaled to controls: 0 for no effect and ±100 for the full control effect; nearly all actives have a fitted effect of over 65% in size
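FEN1 at 10 nM, compound pretreatment for 15 min (room temperature), 50 nM final substrate to initiate; endpoint reads at 0 and 15 min; DMSO-only plates used as vehicle background.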
PGK validate: qHTS for inhibitors of Phosphogylcerate Kinase: Hit Validation Screen; shares compounds with Pol kappa inh-1; TbPGK coupled GAPDH assay, Kinase-Glo luminescence; Potency, µM (series often up to 57.5 µM), for inactives: top-dose activity change, negative = inhibition, most hits filed as inhibitors; 79% of 500 active; also: % is scaled to controls: 0 for no effect and ±100 for the full control effect; nearly all actives have a fitted effect of over 65% in size
Pol iota confirm: qHTS for Inhibitors of Polymerase Iota: Confirmatory Assay for Cherry-picked Compounds; shares compounds with Pol kappa inh-1; Pol iota primer extension, TAMRA/BHQ fluorescence; Potency, µM, usual class: inhibitors; 77% of 1,500 active; AID 720496, 2013
Pol kappa inh-2: qHTS for Inhibitors of Polymerase Kappa: Confirmatory Assay for Cherry-picked Compounds | shares compounds with Pol eta inh-1 | purified Pol-kappa, fluorescent strand-displacement substrate | 76% of 920 active | Potency, µM, hits mostly inhibitors | AID 720501, 2013
Pol eta inh-2: qHTS for Inhibitors of Polymerase Eta: Confirmatory Assay for Cherry-picked Compounds; AID 720502, 2013; 64% of 2,600 active; shares compounds with Pol eta inh-1; Pol eta primer extension, TAMRA/BHQ fluorescence, 10 min; Potency, µM, actives largely listed as inhibitors
FEN1 inh-2: qHTS Assay for the Inhibitors of FEN1: Confirmatory Assay for Cherry-picked Compounds; FEN1 flap cleavage, TAMRA/BHQ2 fluorogenic DNA substrate; AID 720498, 2013; shares compounds with FEN1 inh-1; 79% of 880 active; Potency, µM, usual class: inhibitors; also: nearly all actives have a fitted effect of over 60% in size
WRN helicase inh-2: qHTS for Inhibitors of WRN Helicase: Confirmatory Assay for Cherry-picked Compounds. 63% of 610 active. AID 720497, 2013. shares compounds with WRN helicase inh-1. Potency, µM (titrated, usually from 57.1 µM), for the others: at the highest dose activity, negative = inhibition, most hits filed as inhibitors. WRN helicase DNA unwinding, fluorescence kinetic; also: nearly all actives have a fitted effect of over 65% in size
TO DNA binding: qHTS for Inhibitors of WRN Helicase: Thiazole Orange DNA Binding Counterscreen; shares compounds with WRN helicase inh-1; thiazole orange DNA binding displacement, fluorescence; Potency, µM (doses to about 57.1 µM), for the others: at the top dose activity change, negative = inhibition, actives largely listed as inhibitors; 10% of 610 active;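 also: drop in dye fluorescence marks compound binding to DNA; % is scaled to controls: 0 for no effect and ±100 for the full control effect; nearly all actives have a fitted effect of over 60% in size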
BLM counter: qHTS for Inhibitors of WRN Helicase: BLM Helicase Counterscreen for WRN Inhibitors. 60% of 610 active. Recombinant BLM helicase DNA unwinding, red fluorescence. shares compounds with WRN helicase inh-1. Potency, µM (series often up to 57.1 µM), without a hit: at the top dose activity change, negative = inhibition, actives largely listed as inhibitors; also: nearly all actives have a fitted effect of over 60% in size
The depositor's hits bear a star; i = inactive; ? = inconclusive; . = not tested or not shown; ! = a repeat was not active; [ ] = remark or other dose. Calls follow the shape of the dose curve; as a rule, active = well fitted curve in the direction sought with a large enough effect; inconclusive = small, poorly fitted or top-dose-only effect, or another doubt; inactive = no such curve, though single readings can be large; an effect the other way counts as inactive or inconclusive. Potency is read from the fitted curve at half-maximal effect.

SMILES	Pol kappa inh-1	Pol eta inh-1	POLI inh	Pol beta inh	WRN helicase inh-1	FEN1 inh-1	Pol iota confirm	Pol kappa inh-2	Pol eta inh-2	FEN1 inh-2	WRN helicase inh-2	TO DNA binding	BLM counter	others
O=C1NC(=O)N(Cc2ccccc2)C(=O)/C1=C/c1cnn(-c2ccccc2)c1	.	.	.	-24%	.	.	.	.	.	.	.	.	.
Cc1nn(C)c(C)c1P(=S)(c1c(C)nn(C)c1C)N(C)C	0%	-5%	36%	3%	1%	6%	.	.	.	.	.	.	.
CCOC(=O)CC(SP(=S)(OC)OC)C(=O)OCC (centres undefined)	5%[19.4 µM]	.	.	.	.	.	.	.	.	.	.	.	.
Cc1cc(/C=C2\C(=O)NC(=O)N(c3ccc(Br)cc3)C2=O)c(C)n1-c1cc(C(=O)O)cc(C(=O)O)c1	2.8µM*	2.5µM*	?	28µM*	22µM*	?	21*	3*	12*	?	24µM*	0%	-17%	PGK validate=?
COc1ccc(CN2C(=O)NC(=O)/C(=C\c3ccco3)C2=O)cc1	25µM*	8.9µM*	?	13µM*	22µM*	28µM*	27*	.	27*	76*	19µM*	-14%	8.6µM*
Cc1cccc(N2C(=O)NC(=O)/C(=C/c3ccc(-c4ccc(C(=O)O)c(Cl)c4)o3)C2=O)c1	.	.	.	24%	.	.	.	.	.	.	.	.	.
CC(=O)Nc1ccccc1OP1(=O)COc2ccccc2OC1	-14%	-2%	25%	-2%	2%	-7%	.	.	.	.	.	.	.
O=C1NC(=O)N(Cc2ccc(F)cc2)C(=O)/C1=C\c1ccc([N+](=O)[O-])s1	32µM*	28µM*	14µM*	?	40µM*	25µM*	42*	.	17*	6.7*	15µM*	27µM*	19µM*
COc1ccccc1/C=C1\C(=O)NC(=S)N(c2ccccc2)C1=O	-4%	-19%	?	2%	-9%	13%	.	.	.	.	.	.	.
CN(C)[C@@H]1C(=O)C(C(N)=O)=C(O)[C@@]2(O)C(=O)C3=C(O)c4c(O)cccc4[C@@](C)(O)[C@H]3[C@H](O)[C@@H]12	2.8µM*	4µM*	?	2.8µM*	20µM*	11µM*!	9.5*	8.4*	27*	76*	17µM*	?	14µM*
O=C(Cc1cc(=O)oc2cc(O)ccc12)NN=Cc1ccc(N(CCCl)CCCl)cc1	?	16µM*	?	.	?	32µM*	?	.	?	38*	.	.	.
O=[N+]([O-])c1cc(S(=O)(=O)c2ccc(O)c([N+](=O)[O-])c2)ccc1O	45µM*	2.8µM*	18µM*	11µM*	?	?	60*	6.7*	30*	.	19µM*	-10%	?
CCN(CC)c1ccc(/C=C2\C(=O)NC(=O)N(CC3CCCO3)C2=O)cc1 (centres undefined)	-10%	2%	-3%	22%	-35%	?	.	.	.	.	.	.	.
COc1ccc2[nH]cc(C3=CCNCC3)c2c1	-1%[19.4 µM]	.	.	.	.	.	.	.	.	.	.	.	.
COC(=O)C1=C(c2cccc(OCc3ccccc3)c2)C[C@@H]2CC[C@H]1N2C(=O)NCc1ccccc1C(F)(F)F	-25%	-11%	-1%	.	-5%	12%	.	.	.	.	.	.	.
CCOC(=O)C1CCCN(c2ccc([N+](=O)[O-])c3nonc23)C1 (centres undefined)	25µM*	35µM*	56µM*	14µM*	?	?	38*	84*	76*	67*	24µM*	i	24µM*
O=C1NC(=S)N(c2ccccc2)C(=O)/C1=C/c1ccco1	2.5µM*	0.79µM*	1.6µM*	10µM*	0.95µM*	8.9µM*	0.47*	0.67*	0.76*	17*	0.96µM*	11µM*	0.19µM*	PGK validate=0.33µM*
COc1ccc(/C=C2/C(=O)N(Cc3ccco3)C(=O)N(C(C)C)C2=O)cc1	20µM*	4.5µM*	7.9µM*	20µM*	-33%[11.6 µM]	?	21*	.	11*	27*	.	.	.	PGK validate=?
